40 molecules from PubChem BioAssay (NCATS) can be followed below.

Inconclusive results are not listed. Unmarked numbers belong to inactive results. Activity calls are given as the source filed them. Calls follow the shape of the dose curve; as a rule, active = well fitted inhibition curve with a large enough effect; inconclusive = small, poorly fitted or top-dose-only effect; inactive = no such curve, though single readings can be large or run the other way.
Potency is read from the fitted curve at half-maximal effect.

The test in a line: S16 Schwann cell PMP22 intronic element firefly luciferase assay (AID 624032). Also: nearly all actives have a fitted effect of over 30% in size. As to conditions: S16 rat Schwann cells, PMP22 element FLuc, 24 h; series mostly up to 57.5 µM; activity change, negative = inhibition: at the top concentration. An excerpt:
Charcot-Marie-Tooth-Association [CMTA]
National Center for Advancing Translational Sciences [NCATS]
Charcot-Marie-Tooth (CMT) disease was first characterized by Jean-Martin Charcot and Pierre Marie in France and, independently, by Howard Henry Tooth in England in 1886. CMT is one of the most common inherited neurological diseases, affecting approximately 1 in 2,500 Americans. […] The most prevalent type of CMT is known as CMT1A and caused by a duplication of the PMP22 gene which leads to over-expression of this protein. PMP22 is a glycosylated intrinsic membrane protein accounting for 2-5% of the myelin protein content, and its over-expression results in demyelination and subsequently axonal loss.
A pair of cellular transcription-based assays was developed in the S16 rat Schwann cell lines (Hai, M., et al., 2002) stably transfected with orthogonal reporters - firefly luciferase (Fluc) and beta-lactamase (beta-Lac) - whose expression is driven by an intronic regulatory element of the PMP22 gene (Jones, E.A., et al., 2011) to recapitulate endogenous expression of PMP22. The current assay employs Fluc to report on PMP22 expression. A comprehensive library of approved drugs, the NCGC Pharmaceutical Collection (Huang, R., et al., 2011), was screened in the cross-validating platform of the orthogonal reporter assays to identify drug modulators inhibitory towards PMP22 expression.
A set of counter-screens was devised to address non-specific activity of the library. An ATP-dependent CellTiter-Glo assay (developed by Promega Corp) was utilized to control cell viability. In addition, biochemical Fluc enzyme assay was performed to assess direct inhibition of the Fluc enzymatic activity.
Hai, M., Muja, N., DeVries, G.H., Quarles, R.H. and Patel, P.I. Comparative analysis of Schwann cell lines as model systems for myelin gene transcription studies. J Neurosci Res, 2002. 69(4): pp 497-508
Huang, R., Southall, N., Wang, Y., Yasgar A., Shinn P., Jadhav, A. , Nguyen, D.-T. and Austin, C.P., The NCGC pharmaceutical collection: a comprehensive resource of clinically approved drugs enabling repurposing and chemical genomics. Sci Transl Med, 2011. 3(80): p. 80ps16.
S16 Schwann cell PMP22 intronic element firefly luciferase assay
The FLuc-expressing S16 cells were seeded in white solid 1536-well plates at between 500-750 cells/4uL in DMEM medium containing 10% FBS, w/o phenol red. After overnight incubation at 37 degree Celsius/5% C02, 23 nL of compounds or DMSO were delivered to each well using a pin tool, followed by 24h-incubation at 37 degree Celsius/5% C02. Then 4 uL ONE-Glo luminescent substrate mix (Promega) was added to each well. Luminescence was measured on a ViewLux plate reader (Perkin Elmer). The % activity was determined by normalizing to the average readings of PTC124 (a positive control) - treated cells relative to DMSO-treated cells (0% Activity). The concentration-effect curves were then classified based on curve quality (r2), response magnitude and degree of measured activity.
In the case of `OC[C@@H](O)[C@@H](O)[C@H](O)[C@H](O)CO`, the “activity change, negative = inhibition” value is -8.55%. The same measure, in the same setting: in the case of `CCCCCCCC(=O)OCC(O)CO` (stereo not given) it was 0.0994%. Same read-out and setting: the figure for `O=C1c2ccccc2C(=O)C1c1ccc(Br)cc1` is 115%; for `O=C(/C=C/c1ccccc1)OCc1ccccc1` it is -11.3%; for `CC(O)CCCCn1c(=O)c2c(ncn2C)n(C)c1=O` (stereo not given) it is -8.74%. Still for that read-out and setting: the figure for `CN1CCN(C(=O)C2CCCCC2)CC1` is 8.33%; for `C[C@@H]1CCC[C@H](C)N1` it is -0.669% [at 25.7 µM]; for `CCCCC1(COC(=O)CCC(=O)O)C(=O)N(c2ccccc2)N(c2ccccc2)C1=O` it is 14.5% [at 25.7 µM]. Consider `Cc1c(I)c(=O)n(-c2ccccc2)n1C`, for which the “activity change, negative = inhibition” value was 15%.

For the molecule `OCC(O)CS` (stereo not given), the “activity change, negative = inhibition” value is -7.86%. Turning to `CN1C(C)(C)CCCC1(C)C`, the “activity change, negative = inhibition” value was 21.1%.

For the molecule `FC(F)(F)C(Cl)Br` (stereo not given), the “activity change, negative = inhibition” value was 4.48%. Regarding `Cc1onc(-c2ccccc2)c1-c1ccc(S(N)(=O)=O)cc1`, the “activity change, negative = inhibition” value was -24.1%. On the same count and under the same terms, in the case of `Cn1c(=O)c2c(ncn2CCO)n(C)c1=O` it was 33.7%; in that of `CCCCOC(=O)c1ccc(N)cc1`, 202%; in that of `CC(C)CCOC(=O)c1ccc(N(C)C)cc1`, 209%. On the same count and under the same terms, in the case of `CCN(CC)S(=O)(=O)c1ccc(C(=O)O)cc1` it was -6.64%; in that of `COc1ccc2cc(CCC(C)=O)ccc2c1`, 109% [at 25.7 µM]; in that of `CCCC(O)C(CC)CO` (stereo not given), -2.33%. For the molecule `COc1ccccc1OC(=O)Oc1ccccc1OC`, the “activity change, negative = inhibition” value is -4.09%. Still for that read-out and setting: the figure for `CC(C)c1cc2c(cc1S(=O)(=O)O)[C@@]1(C)CCC[C@@](C)(C(=O)O)[C@@H]1CC2` is -28.8%; for `O=C(Cn1ccnc1[N+](=O)[O-])NCCO` it is -9.31%.

As for `Cc1ccc(C(C)C)c(O)c1`, the “activity change, negative = inhibition” value was 3.88%.

With `O=C1C(c2[nH]c3ccccc3c2O)=Nc2ccccc21`, the “activity change, negative = inhibition” value is 3.98%. The same measure, in the same setting: the figure for `CC(=O)N[C@@H](Cc1ccc(O)cc1)C(=O)O` is 14.9%; for `CC(C)(C)C(=O)OCOC(=O)[C@@H]1N2C(=O)[C@@H](NC(=O)[C@H](N)c3ccccc3)[C@H]2SC1(C)C` it is -14.3% [at 25.7 µM].

As to `Nc1ncnc(Nc2ccccc2)n1`, the “activity change, negative = inhibition” value is 44.1%.

Take `CCCCCC(C)N` (stereo not given): the “activity change, negative = inhibition” value was -7.89%. As to `O=S1(=O)OC(c2ccc(O)cc2)(c2ccc(O)cc2)c2ccccc21`, the Potency was 10.2 µM (active).

Take `CNCc1ccccc1`: the “activity change, negative = inhibition” value was -35.2%. The same measure, in the same setting: in the case of `Cc1c(NC(C)C)c(=O)n(-c2ccccc2)n1C` it was -2.17%. On the same count and under the same terms, the figure for `COC(=O)c1cccnc1` is 1.32%. Turning to `CCOC(N)=O`, the “activity change, negative = inhibition” value is -9.68%. Consider `Cc1c(N(C)C)c(=O)n(-c2ccccc2)n1C`, for which the “activity change, negative = inhibition” value is -26.4%.

On to `COc1nccnc1NS(=O)(=O)c1ccc(N)cc1`, for which the “activity change, negative = inhibition” value is -5.75%. The same measure, in the same setting: in the case of `CCCNC(C)(C)COC(=O)c1ccccc1` it was -18.8%; in that of `CC(CN(C)C)C(C)(O)Cc1ccc(Cl)cc1` (stereo not given), 2.43%; in that of `O=C(O)c1cc(=O)c2ccccc2o1`, -11.8%. On the same count and under the same terms, in the case of `CC(=O)Nc1ccc(OCCOCCOc2ccc(NC(C)=O)cc2)cc1` it was 2.13%; in that of `CC(=O)SC[C@@H](Cc1ccccc1)C(=O)NCC(=O)OCc1ccccc1`, 1.29% [at 25.7 µM].
